In all, about 3,400 compounds went through this assay and about 840 (25%) were called active. Another 11% or so got no clear call; they are omitted. The list is a sample of the results. Entries with a potency or affinity are not part of this list. Unmarked numbers belong to inactive results.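 How the source made its calls: active means fitted half-maximal concentration of signal decrease at or below twice the sample's top tested concentration; inconclusive means flat curve between -70 and -30 percent, or poor fit; inactive means flat within 30 percent, signal rise, or potency above limit.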

The test in a line: T. gondii growth inhibition with IFN-gamma, dose response, cell-based, ME49Luc, HeLa, luciferase, 72 h (AID 1259418). Conditions: T. gondii ME49Luc in IFN-y HeLa, stronger effect = lower value, -100% = high-dose IFN-γ control wells; at 19.5 µM unless noted.
Take `CC(C)CCNc1nc(-c2ccc(Cl)cc2)nc2ccccc12`: the max activity is -13.6% [at 0.35 µM].

As to `COc1ccc(-c2nc(NCCN3CCC(C)CC3)c3ccccc3n2)cc1`, the max activity was 14.8%.

In the case of `CCCCNc1nc(-c2ccc(Cl)cc2)nc2ccccc12`, the max activity is 12.4% [at 0.68 µM].

Turning to `COc1ccc(-c2nc(NCC3CCN(Cc4ccccc4Cl)CC3)c3ccccc3n2)cc1`, the max activity was -15.1% [at 10 µM].

Take `COc1ccc2[nH]cc(CCNC(=O)c3cc(-c4ccccn4)nc4ccccc34)c2c1`: the max activity is -12.8% [at 5 µM].

For `Cc1ccc(-c2coc(-c3ccc(NS(=O)(=O)c4ccc(Cl)cc4)cc3)n2)cc1C`, the max activity was 40.5% [at 2.6 µM].

With `Cc1ccc(NC(=O)COc2nc(C)nc3ccccc23)c(Cl)c1`, the max activity is 15.5% [at 0.68 µM].

Take `COc1cc(OC)cc(-c2noc(-c3nnn(Cc4nc(-c5cccc(C)c5)oc4C)c3C)n2)c1`: the max activity is -7.99% [at 0.16 µM].

Turning to `Cc1ccc(NC(=O)Nc2ccc(-c3nc(-c4ccc(C)cc4)co3)cc2)cc1`, the max activity is 24% [at 5 µM].

In the case of `CCc1cccc(-n2nnc(C(=O)N3CCC(N4CCCCC4)CC3)c2-c2cccnc2)c1`, the max activity is 25.9% [at 0.68 µM].

In the case of `O=C1CC(c2ccncc2)C2(CCN(Cc3nccs3)CC2)N1` (stereo not drawn), the max activity was 22.8%.

As for `COCC(=O)N1CCC2(CC1)CC1(CCN(CC(C)C)CC1)C(=O)N2C`, the max activity was 34.4%.

Regarding `CCS(=O)(=O)N1CC[C@H]2[C@@H]1CCN2Cc1cnn(C)c1`, the max activity was 27.1%.

Turning to `COc1ccc(-c2nc(Nc3cc(Cl)c(OC)cc3OC)c3ccccc3n2)cc1`, the max activity was 18.3%.

Consider `COc1ccc(-c2nc(Nc3ccc(OC)c(Cl)c3)c3ccccc3n2)cc1`, for which the max activity is 16.4% [at 2.6 µM].

As for `Cc1ccc(S(=O)(=O)N2CCC3(CC2)OC(C(=O)N(C)C)Cn2ccnc23)cc1` (stereo not drawn), the max activity was 40.3%.

Turning to `O=C(C1CC1)N1C[C@@H]2N[C@H](C1)C2c1ccc(/C=C/c2ccccc2)cc1` (stereo partly drawn), the max activity was 92.7% [at 0.08 µM].

For the compound `O=C(CN1CCOCC1)N1C[C@@H]2N[C@H](C1)C2c1ccc(/C=C/c2ccccc2)cc1` (stereo partly drawn), the max activity was 41.5% [at 10 µM].

Consider `COc1ccccc1NC(=O)N1C[C@@H]2N[C@H](C1)C2c1ccc(/C=C/c2ccccc2)cc1` (stereo partly drawn), for which the max activity is -98%.

In the case of `N#Cc1cccc(-c2ccc(C3[C@@H]4CN(C(=O)c5ccc6c(c5)OCO6)C[C@H]3N4)cc2)c1` (stereo partly drawn), the max activity was 17.9%.

Consider `N#Cc1ccc(-c2ccc([C@@H]3[C@H]4CNC[C@@H]3N4Cc3ccc4c(c3)OCO4)cc2)cc1`, for which the max activity is 28.6% [at 10 µM].

Turning to `O=C(Nc1ccccc1F)N1C[C@@H]2N[C@H](C1)C2c1ccc(/C=C/c2ccccc2)cc1` (stereo partly drawn), the max activity was 85.7% [at 1.2 µM].

For `O=C(Nc1ccc2c(c1)OCO2)N1C[C@@H]2N[C@H](C1)C2c1ccc(C=Cc2ccccc2)cc1` (stereo partly drawn), the max activity was 116% [at 1.2 µM].

The record behind these values is PubChem BioAssay AID1259418 (Broad Institute, 2018).
